Measured values: PubChem BioAssay (Tox21)
Where “and” joins values, the source holds several entries; their conditions need not be identical. Equal values may be shown once. Results filed as inconclusive are left out. A call without a number means that no potency is given here. Calls of active or inactive are those of the source. The call rests on the fitted dose curve; in most records, active means well fitted cell-killing curve with a large enough effect in the repeat runs; inconclusive means weak or mixed curves, or effect the other way; inactive means flat fitted curve, though single readings scatter.
Potency means the concentration at half of the fitted maximal effect.

Test: qHTS assay to identify small molecule antagonists of the constitutive androstane receptor (CAR) signaling pathway - cell viability counter screen (AID 1224837); further: nearly all actives have a fitted effect of over 45% in size
Details: HepG2-CYP2B6-hCAR viability, CellTiter-Fluor, 23 h, co-treated with 50 nM CITCO; series mostly up to 92.4 µM; activity change, negative = cytotoxicity: at the top concentration
Excerpt: National Center for Advancing Translational Sciences [NCATS]
NIH Chemical Genomics Center [NCGC]
U.S. Environmental Protection Agency [EPA]
National Institutes of Environmental Health Sciences [NIEHS]
National Toxicology Program [NTP]
U.S. Food and Drug Administration [FDA]
The constitutive androstane receptor (CAR) is a nuclear receptor which regulates multiple drug metabolizing enzymes (DMEs) and transporters. Activating CAR will generally increase the transcription and subsequent translation of CYP2B6 and CYP3A4. These two DMEs represent about 50% of the drug metabolizing potential in the body. When CAR is deactivated, the metabolizing potential in the body will decrease, subsequently increasing the toxicity in the body or lowering the therapeutic potential of a pro-drug. Recently, there have also been studies performed indicating CARs role in energy metabolism and cancer therapy. Therefore, inhibiting CARs activity could have a potential effect on diabetes and cancer. Identifying environmental toxins and compounds which modulate CAR, through the use of the Tox21 10K compound collection, will be an important step in determining the toxicity and potential therapeutic effects these factors will have on the human body. To differentiate true CAR antagonists from cytotoxic substances, the assay is multiplexed with a cell viability assay.
Tox21 Assay Protocol Summary:
A double-stable (hCAR and CYP2B6-2.2kb) transfected cell line, derived from human hepatoma (HepG2) cells, was utilized for the duration of the quantitative high-throughput screens. The HepG2-CYP2B6-hCAR cells were dispensed at 2500 cells/4 uL/well in 1536-well white solid bottom plates using a Multidrop Combi. After the assay plates were incubated at 37 C/5% CO2 for 4 hrs, 23 nL of compounds at 15 concentrations (from 5-48 columns) or positive control (from 1 to 4 columns) were transferred to the assay plates using a Pintool station. One uL of CITCO (final concentration = 50 nM) was added, using a Flying Reagent Dispenser, inside each well. After a 23 hr incubation period at 37 C/5% CO2, 1 uL of CellTiter-Fluor reagent was added into each well of the assay plates using a Flying Reagent Dispenser. The fluorescence intensity in the plates was then measured using a ViewLux plate reader.
In the case of `NC1CCCCC1`, the Potency is reported as “inactive”. With `CCCCOC(=O)c1ccc(O)cc1` the Potency was “inactive”. With `CN(C)C(=O)Nc1ccc(Cl)c(Cl)c1` the Potency was “inactive”. For `O=C1OC2(c3ccccc31)c1cc(Br)c(O)c(Br)c1Oc1c2cc(Br)c(O)c1Br`, the Potency was 7.81 µM (active) and 25 µM (active). With `CCOc1ccc(NC(C)=O)cc1` the Potency was “inactive”. For `CN(C)CCOC(C)(c1ccccc1)c1ccccn1` (stereo not given), the Potency was “inactive”. With `CC(=O)C(=O)O` the Potency was “inactive”. In the case of `O=S1(=O)OC(c2ccc(O)cc2)(c2ccc(O)cc2)c2ccccc21`, the Potency is reported as 27.3 µM (active) and 13.3 µM (active). For `CN(C)C(=S)SC(=S)N(C)C`, the Potency was 1.57 µM (active) and 1.72 µM (active) and 2.37 µM (active). With `NC(CO)(CO)CO` the Potency was “inactive”. With `CN(C)CCOC(c1ccccc1)c1ccccc1` the Potency was “inactive”. In the case of `Nc1c(N=Nc2ccc(-c3ccc(N=Nc4cc(S(=O)(=O)O)c5ccccc5c4N)cc3)cc2)cc(S(=O)(=O)O)c2ccccc12`, the Potency is reported as 24.3 µM (active). With `C[C@](N)(Cc1ccc(O)c(O)c1)C(=O)O` the Potency was “inactive”. In the case of `CCOC(N)=O`, the Potency is reported as “inactive”. For `CC1(C)S[C@@H]2[C@H](NC(=O)[C@H](N)c3ccccc3)C(=O)N2[C@H]1C(=O)O`, the Potency was “inactive”. In the case of `O=C(O)CC(O)C(=O)O` (stereo not given), the Potency is reported as “inactive”. For `NS(=O)(=O)c1cc2c(cc1Cl)NCNS2(=O)=O`, the Potency was “inactive”. With `CS(=O)(=O)OCCCCOS(C)(=O)=O` the Potency was “inactive”. With `CC(C)NCC(O)c1ccc(O)c(O)c1` (stereo not given) the Potency was “inactive”. With `C/C=C/C=C/C(=O)O` the Potency was “inactive”. With `COc1ccc(CN(CCN(C)C)c2ccccn2)cc1` the Potency was “inactive”. In the case of `NS(=O)(=O)O`, the Potency is reported as “inactive”. With `CN(N=O)C(=O)N[C@@H]1[C@@H](O)[C@H](O)[C@@H](CO)O[C@@H]1O` the Potency was “inactive”. With `CCCCC1(COC(=O)CCC(=O)O)C(=O)N(c2ccccc2)N(c2ccccc2)C1=O` the Potency was “inactive”. In the case of `CC12CCC(CC1)C(C)(C)O2`, the Potency is reported as “inactive”. In the case of `CC1(C)O[C@@H]2C[C@H]3[C@@H]4CCC5=CC(=O)C=C[C@]5(C)[C@@]4(F)[C@@H](O)C[C@]3(C)[C@]2(C(=O)CO)O1`, the Potency is reported as “inactive”. With `CCc1nc(N)nc(N)c1-c1ccc(Cl)cc1` the “activity change, negative = cytotoxicity” value was -20.2% [at 42.5 µM] (inactive). In the case of `Cc1cc(=O)oc2cc(O)ccc12`, the Potency is reported as “inactive”. With `CCN(Cc1c(F)cccc1Cl)c1c([N+](=O)[O-])cc(C(F)(F)F)cc1[N+](=O)[O-]` the “activity change, negative = cytotoxicity” value was -14% (inactive). For `CC(C)c1c(C(=O)Nc2ccccc2)c(-c2ccccc2)c(-c2ccc(F)cc2)n1CC[C@@H](O)C[C@@H](O)CC(=O)O`, the Potency was “inactive”. In the case of `O=C1NS(=O)(=O)c2ccccc21`, the Potency is reported as “inactive”. For `CCCCCCc1ccc(O)cc1O`, the Potency was “inactive”. In the case of `CCCCCCCCCCCC[N+](C)(C)Cc1ccccc1`, the Potency is reported as 47.6 µM (active) and 23.7 µM (active). With `O=C1c2c(O)cccc2Cc2cccc(O)c21` the Potency was “inactive”. In the case of `CN1CCC[C@H]1c1cccnc1`, the Potency is reported as “inactive”. For `Cc1ncc([N+](=O)[O-])n1C`, the Potency was “inactive”. With `CCCCC(CC)C(=O)O` (stereo not given) the Potency was “inactive”. For `CCCC[P+](CCCC)(CCCC)CCCC`, the Potency was “inactive”. For `O=CC(=O)c1ccccc1`, the “activity change, negative = cytotoxicity” value was -15% (inactive). For `C=C(C)C(=O)OCC(C)O` (stereo not given), the Potency was “inactive”.
